Assay outcomes: PubChem BioAssay, National Center for Advancing Translational Sciences (NCATS)
12-LOX inh – blocks human arachidonate 12S-lipoxygenase. purified 12hLO, xylenol orange hydroperoxide absorbance. P18054. Potency, µM (top dose mostly 108 µM), inactives show at the highest dose activity change, negative = inhibition, most hits filed as inhibitors. 580,000 tested, 1.1% active. AID 1671190; also: % is scaled to controls: 0 for no effect and ±100 for the full control effect
Target sequence (P18054 whole entry, looked up): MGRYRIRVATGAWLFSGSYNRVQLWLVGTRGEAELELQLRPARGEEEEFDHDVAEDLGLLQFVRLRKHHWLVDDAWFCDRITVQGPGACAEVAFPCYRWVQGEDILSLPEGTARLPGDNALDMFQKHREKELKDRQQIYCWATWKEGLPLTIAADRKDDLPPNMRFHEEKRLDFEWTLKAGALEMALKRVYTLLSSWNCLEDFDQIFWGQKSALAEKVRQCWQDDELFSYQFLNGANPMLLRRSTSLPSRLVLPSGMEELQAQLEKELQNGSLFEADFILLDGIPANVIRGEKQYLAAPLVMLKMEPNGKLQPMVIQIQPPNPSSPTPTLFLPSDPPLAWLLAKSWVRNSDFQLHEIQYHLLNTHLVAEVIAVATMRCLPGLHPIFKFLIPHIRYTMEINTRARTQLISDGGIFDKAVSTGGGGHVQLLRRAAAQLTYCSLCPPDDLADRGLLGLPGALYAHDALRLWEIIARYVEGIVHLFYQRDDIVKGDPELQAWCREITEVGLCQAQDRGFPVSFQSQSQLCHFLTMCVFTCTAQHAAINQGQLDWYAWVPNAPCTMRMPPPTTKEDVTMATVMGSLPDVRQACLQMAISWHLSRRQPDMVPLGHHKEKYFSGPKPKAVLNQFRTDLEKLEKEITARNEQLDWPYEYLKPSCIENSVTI
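Hydroperoxide product was detected by ferrous iron/xylenol orange as the 573 to 405 nm absorbance ratio. Arachidonic acid at 40 uM (final) was turned over for 30 min at room temperature by 150 nM human 12hLO, pH 7.0 Hepes buffer, after 15 min compound preincubation.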
ATXN viability – cell viability loss in ATXN counter-screen. S2 cells (HEK-293 line with an ATXN2-luciferase reporter) viability, CellTiter-Fluor protease fluorescence, 24 h. Potency, µM (top dose mostly 56.7 µM), most hits filed as cytotoxic. 400,000 tested, 0.49% active. AID 651635; also: nearly all actives have a fitted effect of over 40% in size
TGFb SMAD3 inh – inhibitors of TGF-b signaling. HepG2 CAGA-GFP TGF-b/SMAD3 reporter, GFP fluorescence, 18 h; TGF-beta stimulated, 500 pg/mL final. Potency, µM (titrated, usually from 46.1 µM), for inactives: top-dose activity, negative = inhibition, most hits filed as inhibitors. 410,000 tested, 1.2% active; also: % is scaled to controls: 0 for no effect and ±100 for the full control effect; nearly all actives have a fitted effect of over 65% in size
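Smad-responsive CAGA-GFP expression was quantified in HEPG2 cells exposed to compounds and 500 pg/mL final TGF-beta for 18 h at 37 degrees C; unstimulated wells defined full inhibition.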
HepG2 tox – kills HepG2 cells in TGF-b inhibitor counter-screen; HepG2 CAGA-GFP viability, ATP luminescence, 18 h; Potency, µM (titrated, usually from 46.1 µM), for inactives: at the top dose activity change, negative = cytotoxicity, hits mostly cytotoxic; 410,000 tested, 0.76% active
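HepG2 CAGA-GFP cells (1000/well, DMEM with 1% FBS) received compound, then TGF-beta at 500 pg/mL final, and were incubated 18 hours at 37 degrees C. Viability was read by CellTiter-Glo luminescence. Media-only wells were set as complete cell-killing and DMSO as no toxicity.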
ATXN2 expr inh – inhibitors of ATXN2 expression; HEK-293 ATXN2-luciferase reporter, luminescence, 24 h; Potency, µM (doses to about 57 µM), without a hit: at the highest dose activity change, negative = inhibition, most hits filed as inhibitors; 360,000 tested, 0.72% active; AID 1745845; also: % is scaled to controls: 0 for no effect and ±100 for the full control effect; nearly all actives have a fitted effect of over 55% in size
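ATXN2-luciferase reporter cells (luciferase flanked by upstream and downstream ATXN2 gene portions) were treated 24 h at 37 °C with compounds at up to 57 uM. SteadyGlo luminescence gave expression; GF-AFC fluorescence gave viability.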
The depositor's hits bear a star; i = inactive; ? = inconclusive; . = no result given; ! = a repeat was not active; [ ] = dose if it differs, or a comment. An excerpt weighted towards active compounds, which were near 2.7% of everything screened. Calls follow the shape of the dose curve; as a rule, active = well fitted curve in the direction sought with a large enough effect; inconclusive = small, poorly fitted or top-dose-only effect, or another doubt; inactive = no such curve, though single readings can be large; an effect the other way counts as inactive or inconclusive. Potency is read from the fitted curve at half-maximal effect.

SMILES	12-LOX inh	ATXN viability	TGFb SMAD3 inh	HepG2 tox	ATXN2 expr inh
C#CCN(C)C[C@H]1CN2CC[C@H]1C[C@@H]2CNC(=O)c1ccc(C(F)(F)F)cc1	35%[176 µM]	.	.	.	.
C=C[C@H]1CN2CC[C@H]1C[C@@H]2CNS(=O)(=O)c1ccc2ccccc2c1	15%[176 µM]	.	.	.	.
O=C(O)c1ccccc1-c1ccc(C=C2C(=O)N(c3ccccc3)C(=S)N(c3ccccc3)C2=O)o1	32µM*	?	-19%	-16%	.
O=C(O)C1=NOC2CN(CC3CC3)CC12 (stereo not drawn)	1%[12.5 µM]	.	.	.	.
Cc1ccc(C(=O)N2CCC3(CC2)c2nccn2-c2ccccc2CN3CC(C)C)cc1F	7%	.	.	.	.
COc1cccc(NP(=O)(Oc2ccccc2)Oc2ccccc2)c1	-12%	i	18µM*	-6%	-13%
c1ccc(Nc2cc3c(cn2)CN(CC2CC2)CCN3)cc1	47%[176 µM]	.	.	.	.
Cc1nn(-c2cccc(Cl)c2)c2c1C(c1ccsc1)SCC(=O)N2 (stereo not drawn)	-30%	.	.	.	.
CN(Cc1ccccc1)C[C@H]1CN2CC[C@H]1C[C@@H]2CNC(=O)Nc1ccccc1	-4%[176 µM]	.	.	.	.
CC(C)(C)CC(C)(C)c1ccc(O)cc1	?	35µM*!	.	.	?
Cc1cccc(N2C(=O)NC(=O)/C(=C\c3cc(C)n(-c4sc5c(c4C#N)CCCC5)c3C)C2=O)c1C	?	i	7.1µM*	13µM*	-31%
Fc1ccc([C@@H]2CCNC[C@H]2COc2ccc3c(c2)OCO3)cc1	?	28µM*	?	11µM*!	32µM*!
Cc1ccc(Cn2cc(C=O)c3ccccc32)cc1	-1%	?	0.35µM*	-38%	?
Cc1oc(-c2ccc(Cl)cc2)nc1CN1CCC(C(=O)NCCCN2CCN(c3cccc(Cl)c3)CC2)CC1	?	.	16µM*	-23%	.
O=C(Cc1ccccc1)N1CCC(C(=O)O)(c2ccccc2)CC1	3%[6.33 µM]	.	.	.	.
CNCCCc1ccccc1	6%	i	13%	-18%	-5%
Clc1ccc(CCC(Cn2ccnc2)Sc2c(Cl)cccc2Cl)cc1 (stereo not drawn)	?	?	?	13µM*	?
COC(=O)c1ccc(Cl)cc1NC(=O)N(Cc1ccc(C)o1)C1CCN(Cc2ccccc2)CC1	-24%	.	.	.	.
O=c1c2ccccc2nc(/C=C\c2cccc(Br)c2)n1-c1ccc(O)cc1	-21%	.	13µM*	-105%	.
CC1OC(OC2CCC3(C=O)[C@H]4CCC5(C)C(C6=CC(=O)OC6)CCC5(O)[C@@H]4CCC3(O)C2)CC2OC(C)(C)OC12 (stereo partly drawn)	19%	.	.	.	.
O=C1NCCOCCCN[C@H]2CCCC[C@@H]12	10%	.	.	.	.
Cc1cccc(-n2c(/C=C/c3ccco3)nc3ccccc3c2=O)c1	25µM*	.	.	.	.
CCN1CCN(C(=O)Cc2ccc(Nc3ncc(F)c(Nc4ccc(C(=O)Nc5ccccc5Cl)cc4)n3)cc2)CC1	3.9µM*	.	.	.	24µM*
COC1C(OC(=O)c2ccc(C)[nH]2)C(O)C(Oc2ccc3c(O)c(NC(=O)c4ccc(O)c(CC=C(C)C)c4)c(=O)oc3c2Cl)OC1(C)C (stereo not drawn)	40µM*	?	?	-48%	?
COC(=O)c1c(C)n(Cc2ccc3c(c2)OCO3)c2ccc(O)cc12	13µM*	i	?	-19%	5%
SMILES	12-LOX inh	ATXN viability	TGFb SMAD3 inh	HepG2 tox	ATXN2 expr inh
Cc1c(C=O)c2ccccc2n1Cc1cccc(F)c1	1%	i	1.8µM*	-42%	-6%
CC12CCC(O)CC1CC[C@@H]1[C@@H]2CCC2(C)[C@H](C3=CC(=O)OC3)CCC12O (stereo partly drawn)	-31%	.	.	.	.
CC1OC(OC2CCC3(C=O)[C@H]4CCC5(C)C(C6=CC(=O)OC6)CCC5(O)[C@@H]4CCC3(O)C2)CC(O)C1O (stereo partly drawn)	-9%	.	.	.	.
O=Cc1cn(Cc2ccc(F)cc2)c2ccccc12	-6%	i	0.71µM*	-43%	14µM*
CCC(CO)(C(=O)OC1C[N+]2(C)CCC1CC2)c1ccccc1 (stereo not drawn)	45µM*	i	-4%	3%	18%[11.3 µM]
C[N+](C)(C)CC1CCCCC1=O (stereo not drawn)	13µM*	.	.	.	.
C[C@]12CC[C@H]3[C@@H](CC[C@]4(O)C[C@@H](O)CC[C@]34C=O)[C@@]1(O)CC[C@@H]2C1=CC(=O)OC1	6%	?	7.1µM*	-65%	0.32µM*
Cc1ccc(-n2c(O)c(/C=C3/C(c4ccccc4)=Nc4ccccc43)c(=O)[nH]c2=O)cc1	?	i	?	-30%	17%
CCC12CN3CC(CC)(CN(C1)C3c1ccccn1)C2=O (stereo not drawn)	70%	i	-1%	5%	-4%
CCOc1ccc(N2C(=O)/C(=C/c3ccco3)C(=O)NC2=S)cc1	.	i	?	-47%	.
Cc1cccc(-n2c(/C=C/c3ccc([N+](=O)[O-])o3)nc3ccccc3c2=O)c1	-34%	?	?	-25%	14µM*
COc1ccc(S(=O)(=O)NC[C@H]2C[C@@H]3CCN2C[C@@H]3CN2CCC(Cc3ccccc3)CC2)cc1	20µM*	.	.	.	.
O=C(O)C1=NOC2CN(Cc3cncs3)CC12 (stereo not drawn)	13µM*	.	.	.	.
Cc1ccccc1-n1c(O)c(/C=C2/C(c3ccccc3)=Nc3ccccc32)c(=O)[nH]c1=O	-23%	i	25µM*	-42%	13%
Cc1[nH]c2c(C(C)C)cccc2c1CCN	-59%	.	.	.	.
O=C(CCC1N=C2c3ccccc3N=C(SCc3cccc(Cl)c3)N2C1=O)N1CCN(c2ccccc2)CC1 (stereo not drawn)	-23%	?	10µM*	-29%	-13%
COc1cc2c(cc1OCc1ccccc1)N(C(=O)CC(C)C)CC21CCN(C)CC1	22%[176 µM]	.	.	.	.
O=C1NC(=S)N(c2ccccc2F)C(=O)/C1=C\c1cccs1	32µM*	.	?	-44%	?
C[C@@H]1CN([C@H](C)CO)C(=O)c2c(c3ccccc3n2C)-c2ccccc2CO[C@@H]1CN(C)Cc1ccc(O)cc1	-68%	?	?	-27%	?
CCOc1ccc(-c2c(C)n(-c3ccc(OCC)cc3)c3[n+]2CCCCC3)cc1	167%	i	1µM*	-18%	?
CCOc1ccc(N2C(=O)/C(=C\c3cccs3)C(=O)NC2=S)cc1	?	35µM*	?	-33%	32µM*
Cc1c(C=O)c2ccccc2n1Cc1ccccc1	0%	i	?	-40%	-2%
Clc1ccc(Cn2ccnc2)cn1	-22%	i	-1%	3%	-10%
O=C1/C(=C\c2ccc(F)cc2)N2CCC1CC2	-26%	.	.	.	.
CC1CCCC(C)N1/N=C/c1c[nH]c2ccc(Br)cc12 (stereo not drawn)	?	i	?	18µM*	-36%
O=C(Nc1ccc(OC(F)(F)F)cc1)Oc1ccccc1N1CCCCC1	0%	?	13µM*	-102%	.
O=C(/C=C/c1ccccc1)C1C(=O)c2ccccc2C1=O	-23%	i	0%	-34%	-25%
Clc1ccc(C(Cn2ccnc2)OCc2csc3c(Cl)cccc23)c(Cl)c1 (stereo not drawn)	-24%	.	?	-99%	22µM*
